Measured values published in the OligoGym collection.

The sequences below were run against SNRNP70 (assay: pooled miR-30 sensor sort-seq; sequence = guide strand). Details: shRNA.
Note: reference of the scale not given here.

Row | Sequence | sensor-assay potency score (higher = more potent)
1 | TTTGATAGGTCCGTACACCTCA | 0.253
2 | AATCTTCTTGCCATCTGCGTGT | -0.116
3 | TTGATAGGTCCGTACACCTCAA | -0.456

The sequences below were run against SNRPD1 in the same assay as above. Details: shRNA.

Row | Sequence | sensor-assay potency score (higher = more potent)
4 | TGTGATTGTTCCATGGACCTGT | 1.16
5 | TCAACATCCACAAGTAGTGTAT | -0.261
6 | TAGATTTCACCTTAGGTTCAAC | -0.589
7 | TATCCAGAGGTAAACTGTCTGG | -1.01
8 | TCTTCCTGCAACAGCTTCCCTT | -1.09
9 | TACAGGTTCTCTGTTCTTCAGG | -0.643
10 | TAGAATAAAATACCGAATGTTA | -0.767
11 | TTAAGATGTGTATTCATGCTGA | -0.136
12 | TCTGGTAGAATAAAATACCGAA | 0.138
13 | TTCTCTGTTCTTCAGGGTCATT | -1.71
14 | TCATGCTGACATCCACACCTGT | -0.408
15 | TTCAACATCCACAAGTAGTGTA | 0.419

Each sequence was assayed against SNTG1 in the same assay as above. Details: shRNA.

Row | Sequence | sensor-assay potency score (higher = more potent)
16 | TTGCTCGTGGTAGCAGAGCTGG | -1.52
17 | TTTGTTGCAGCATCAAAGCAGA | -0.518
18 | TAATGTGTCTGTATTGTTGGGA | 0.882
19 | TAGCACACATGCATAGGTCTTG | 0.196
20 | TTGGAGCACATGCACAATCTTC | -1.22
21 | TGAAGCACTGTTTCCGTCGGTC | -0.425
22 | TTGTCTTCTGATGGTCACCGTT | -1.02
23 | TTATCTGTAGAATTGCATCTCC | 0.36
24 | TTTAATATTGTGCTTTGTGAGA | -0.565
25 | TGACTTTCTAGCACACATGCAT | -0.281
26 | TTAGAGTCACTTCTTCTCCAGC | -1
27 | TAGGTCTTGCACTGTATCCGTT | -0.173

The sequences below were run against SNX19 in the same assay as above. Details: shRNA.

Row | Sequence | sensor-assay potency score (higher = more potent)
28 | TTTCCAGTAACTTTGTCTGTTT | -0.546
29 | TAACTCTACTTCCCTGACCTGG | -0.776
30 | TGAACTTTCGTAGATCTGGTTT | -0.266
31 | TGAGGTGACAGCTCGATCCAGC | 0.362
32 | TTTCTTCACACATCCCACCCAA | -0.125
33 | TTAATATACAGCACTTCCCTGT | 0.105
34 | TAGATCTGGTTTCTCCTCCAGA | -0.172
35 | TACTCTGTCACTGTCCATGTTT | -0.134
36 | TAAAGGACTGATTATAACCGTA | -0.44
37 | TTCTACTCTGTCACTGTCCATG | -0.887
38 | TACTTCACAGTATAGAGTGTGT | -0.265
39 | TTATTGAGGTGACAGCTCGATC | -1.16
